In all, about 1,700 compounds were measured (“T2 sensor activation Q score (MG/GFP ratio z-score vs DMSO controls)”: median about 0.3, highest 2% from about 1.9 on). The sample as a whole holds a higher share of the highest values than the screen did.
tested on: ppGalNAc-T2 sensor; test: T2 sensor activation Q score (MG/GFP ratio z-score vs DMSO controls) (SD units); higher = more sensor activation (inhibition of ppGalNAc-T2 glycosylation); settings: HEK293 sensor cells; 10 µM; 6 h
Protocol: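 Cells were treated with compound at 10 uM for 6 h, then MG/GFP ratio was read by flow cytometry (10,000 cells per well, duplicate wells). Q = (R - R_neg)/SD_neg relative to DMSO vehicle controls; the signal rises when the glycosyltransferase is inhibited.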

SMILES	T2 sensor activation Q score
O=S1(=O)CCC(N(N=Cc2ccco2)c2ccccc2)C1 (stereo unspecified)	-0.2
Cn1c(=O)c2c(nc(N3CCCCC3)n2C)n(C)c1=O	-0.7
Cc1cc2cc3c(=O)[nH]c(=O)[nH]c3nc2cc1C	-0.35
CCCCCOc1ccc(N2C(=O)C(C)CNC2=S)cc1 (stereo unspecified)	0.7
CCCCCCCCC(=O)c1c(OC)oc(C=O)cc1=O	0.5
COc1c(O)ccc2c1CN1CCc3cc4c(cc3C1C2)OCO4 (stereo unspecified)	-1.3
COc1ccc(Nc2cc(Cl)ccc2C(=O)O)cn1	2.25
CCn1c(=O)n(C)c2c(=O)n(C)c(=O)n(C)c21	-1.1
O=C(Oc1ccccc1)N(c1ccccc1)c1ccccc1	0.35
O=c1[nH]cc(Cl)cc1Cl	0.5
NC(=O)c1ccccc1OCC(=O)Nc1ccc(Cl)c(Cl)c1	0.1
COc1cc(NC(=O)CCl)ccc(=O)c1	0.6
Nc1nc(N)c2c(ccc3nccc32)[nH]1	1.3
O=C(Nc1cccc(-c2nc3ccccc3[nH]2)c1)c1ccc(C(=O)Nc2cccc(-c3nc4ccccc4[nH]3)c2)cc1	3
CCOC(=O)C(C)c1c(C(=O)c2ccc(C)nc2)c2ccccc2n1C (stereo unspecified)	0.9
O=C(Nc1nc2ccccc2s1)Nc1ccc([N+](=O)[O-])cc1Cl	0.35

SMILES	T2 sensor activation Q score
Cc1cc(-n2cnc3c(=O)[nH]cnc32)ccc1N	1.35
CC(C)C[C@H](NC(=O)[C@H](CCc1ccccc1)NC(=O)CN1CCOCC1)C(=O)N[C@@H](Cc1ccccc1)C(=O)N[C@@H](CC(C)C)C(=O)[C@@]1(C)CO1	-1.65
CSC(=O)NC(=O)NC(=O)c1ccc([N+](=O)[O-])cc1	1.05
Cc1c(Cl)cccc1Nc1ncccc1C(=O)OCC(O)CO (stereo unspecified)	-0.65
Cc1cc(=O)n2[nH]c(-c3ccc(C(C)(C)C)cc3)cc2n1	0.15
COC(=O)C[C@](O)(CCCC(C)(C)O)C(=O)O[C@@H]1C(OC)=C[C@]23CCCN2CCc2cc4c(cc2[C@H]13)OCO4	4.5
Cc1ccc(S(=O)(=O)CCOC(=O)CNC(=O)OCc2ccccc2)cc1	-0.1
c1coc(CNc2ncnc3[nH]ncc23)c1	0.7
NC(N)=N/N=C\c1c(Cl)cccc1Cl	0.25
Cc1ccc(Nc2n[nH]c(=S)s2)cc1F	-0.95
C1COCCN1.O=C(O)C(C=C(Cl)Cl)N1CCOCC1 (stereo unspecified)	2.65
Cn1ncc2c(Nc3ccc([N+](=O)[O-])cc3)nc(Cl)nc21	-0.5
O=C(Nc1ccc(Nc2ccccc2)cc1)Nc1ccccc1Cl	-1.35
COc1ccc2c(c1)CCN1C2CCN2C(=O)CCC21 (stereo unspecified)	0.9
CCOC(=O)Nc1ccc2nc(Sc3ccc(Cl)cc3)sc2c1	0.35

— the supplement of paper PMC5407854, “Inhibitor of ppGalNAc-T3-mediated O-glycosylation blocks cancer cell invasiveness and lowers FGF23 levels” (eLife, 2017)
